Hits are enriched below; roughly 6.5% of the tested compounds scored in any of these assays.
Marburg entry inh = blocks Marburg virus binding to or entry into cells | AID 540276 | 300,000 tested, 1.8% active | Marburg virus pseudotyped entry inhibition, cell reporter | Potency, µM (series often up to 37.8 µM), for inactives: top-dose activity change, negative = inhibition, hits mostly inhibitors; calls by dose curve; tested in HEK293 cells; also: potency is read from the fitted curve at half-maximal effect
HCMV antiviral = human cytomegalovirus inhibition; HFF cells, HCMV-luciferase reporter, 72 h; stronger effect = lower value; activity change, negative = inhibition, % at 57.5 µM; 410,000 tested, 4.5% active; in the data active = activity change below about -60%; inconclusive = no clear call, values can overlap the other calls; inactive = above about -39%
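Cell-based, HFFs, 1000 cells/well, 16 h 37C; cpds in DMSO + HCMV-luc, MOI 1 PFU/cell; 72 h 37C; OneGlo luminescence after 5 min RT; norm. to buffer vs Salinomycin 10uM.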
FMDV antiviral = foot and mouth disease virus antiviral activity. FMDV antiviral cell-based qHTS. Potency, µM (series often up to 57.9 µM), for inactives: at the top dose activity change, negative = inhibition, actives largely listed as inhibitors. 410,000 tested, 1.2% active. AID 1159524; calls by dose curve; tested in HEK293T cells; also: read-out not given here; potency is read from the fitted curve at half-maximal effect; nearly all actives have a fitted effect of over 45% in size
Vaccinia mCherry = inhibitors of vaccinia virus infection (mCherry reporter signal). Potency, µM (series often up to 36.5 µM), without a hit: top-dose activity change, negative = inhibition, hits mostly inhibitors. AID 720579. 310,000 tested, 0.63% active. Vaccinia virus mCherry reporter infection, fluorescence; calls by dose curve; tested in A549 cells; also: potency is read from the fitted curve at half-maximal effect; nearly all actives have a fitted effect of over 35% in size
VACV Venus inh = inhibitors of vaccinia virus (Venus reporter); Potency, µM (doses to about 36.5 µM), without a hit: top-dose activity change, negative = inhibition, actives largely listed as inhibitors; 330,000 tested, 0.46% active; Vaccinia virus Venus reporter expression, fluorescence; AID 720580; calls by dose curve; tested in A549 cells; also: potency is read from the fitted curve at half-maximal effect; nearly all actives have a fitted effect of over 30% in size
Lassa entry inh = blocks Lassa virus binding to or entry into cells. Lassa virus pseudotype entry inhibition, cell reporter. Potency, µM (top dose mostly 37.9 µM), for inactives: top-dose activity change, negative = inhibition, most hits filed as inhibitors. 300,000 tested, 1.2% active. AID 540256; calls by dose curve; tested in HEK293 cells; also: potency is read from the fitted curve at half-maximal effect; nearly all actives have a fitted effect of over 50% in size
The depositor's hits bear a star; i = inactive; ? = inconclusive; · = no result shown; [ ] = another dose, or the depositor's remark. % is scaled to controls: 0 for no effect and ±100 for the full control effect.

SMILES	Marburg entry inh	HCMV antiviral	FMDV antiviral	Vaccinia mCherry	VACV Venus inh	Lassa entry inh
COc1ccc(OC)c(C(=O)CC2OC(=O)c3ccccc32)c1 (stereo unspecified)	?	-90*	14µM*	·	·	-4%
Cc1cccc(NC(=O)c2nc[nH]c2C(=O)N(C)CCO)c1	·	-19	·	·	·	·
COCCCNC(=O)c1cn(Cc2c(F)cccc2Cl)nn1	-6%[46.1 µM]	-90*	4%	2%	4%	13%
CCCCCCCCN1C(=O)N(Cc2ccc(OC)cc2)S(=O)(=O)c2ccc(F)cc21	·	-12	·	·	·	·
Nn1cnnc1N/N=C/c1ccc(F)cc1	·	8	-1%	·	·	·
CCn1cc([N+](=O)[O-])c(C(=O)N2N=C(c3ccc4ccccc4c3)CC2c2cc(Br)ccc2O)n1 (stereo unspecified)	?	·	-16%	14µM*	?	?
COc1cccc(/C=N/n2c(N)c(S(=O)(=O)c3cccs3)c3nc4ccccc4nc32)c1OC	-24%	-81*	17%	·	·	-30%
COCCN1CCN(C(=O)c2cnn(-c3nccc(-c4ccco4)n3)c2C(C)C)CC1	·	·	2%	-9%	4%	·
CC(C)Oc1ccc(Nc2cc3c(cn2)cc(-c2cnn(C)c2)n3C)cc1	·	9	·	·	·	·
COc1ccc2c(c1)-c1nc(-n3ncc(C(=O)N(C)CCO)c3C3CC3)ncc1CC2	·	·	35%	-16%	-14%	·
CCCCNC(=O)CSc1nc2n[nH]c(C)c2c(=N)n1-c1ccccc1CC	·	-19	-27%	-4%	-13%	?
C/C(=N\NC(=O)CN(c1ccccc1)S(=O)(=O)c1ccccc1[N+](=O)[O-])C(C)(C)C	?	-63*	1%	-6%	-9%	8%
CC(C)(C)c1ccc(-c2n[nH]c(=S)n2C2CCCC2)cc1	?	-91*	?	·	·	?
Cc1ccc(Nc2c(-c3ccccn3)nc3cc(C)ccn23)cc1	?	0	?	?	?	?
CC(=O)OC[C@H]1O[C@H](c2ccc(C(C)=O)cc2)C=C[C@@H]1OC(C)=O	2%[14.2 µM]	·	·	·	·	·
CCn1c(=O)cc(SCC(=O)Nc2cccc(SC)c2)c2ccccc21	-14%	-32	20µM*	·	·	?
CCN1CCN(c2sc(S(C)(=O)=O)nc2S(=O)(=O)c2ccc(C)cc2)CC1	·	-91*	8%	·	·	·
N#CCc1ccnc2ccccc12	9%[46.1 µM]	-24	2%	-25%	18%	-1%[46.1 µM]
C=CCOC(=O)C(C(C)=O)[C@@H](NC(=O)OC)c1ccc(Cl)cc1 (stereo partly specified)	-10%[14.2 µM]	·	·	·	·	·
COc1ccc(OC)c(C2C3=C(COC3=O)Nc3cc4c(cc32)OCO4)c1 (stereo unspecified)	0.26µM*	-84*	-22%	·	·	-33%
Cc1cc(S(=O)(=O)c2ccc(Cl)cc2)nc(S(=O)(=O)c2ccc(Cl)cc2)c1C#N	·	-98*	28µM*	11µM*	11µM*	·
COc1ccc(NC(=O)N2c3ccc(OC)cc3[C@@H](NS(C)(=O)=O)[C@H](C)[C@H]2c2ccccc2)cc1	·	-20	·	·	·	·
CSc1ccc(-c2nc(CSCC(=O)N3CCOCC3)c(C)o2)cc1	-21%	-74*	?	·	·	-1%
Cc1ccccc1OC1C(=O)N(Cc2ccc3c(c2)OCO3)C1c1sccc1C (stereo unspecified)	?	-71*	-30%	-20%	?	?
O=S1(=O)N[C@H](Cc2ccccc2)COc2cccc(NCCO)c21	·	-4	·	·	·	·
SMILES	Marburg entry inh	HCMV antiviral	FMDV antiviral	Vaccinia mCherry	VACV Venus inh	Lassa entry inh
CCOC(=O)c1cc2c(=O)n3ccccc3nc2n(Cc2ccco2)c1=NC(=O)c1cccnc1	7.3µM*	-16	-2%	-14%	-11%	?
O=C(Oc1cccc(Nc2ncnc3ccccc23)c1)c1ccccc1Cl	?	-13	18µM*	?	?	-13%
Cc1nc(N)sc1C(=O)Nc1ccccc1	?	104	22%	·	-3%	?
CCNc1ccc(/C=C2\C=Cc3ccccc32)cc1	·	·	·	-8%	-5%	·
Cc1c(C)n(C)c2ccc(C(=O)NCCCN(C)C3CCCCC3)cc12	·	30	?	-12%[7.34 µM]	-6%[7.34 µM]	·
CCOc1ccccc1CNC(=O)CN1C(=O)CCCc2ccccc21	·	0	0%	i	-4%	8%[46.1 µM]
Cc1cccc(NCC(=O)N/N=C/c2cccc(Br)c2)c1	·	?	-3%	·	·	·
CC1CCc2nc(NC(=O)c3ccco3)sc2C1 (stereo unspecified)	1.3µM*	-78*	-90%	-11%	?	0.28µM*
O=C1NN(c2ccccc2)C(=O)C1=Cc1ccccc1O	·	-16	29%	i	-10%	·
OC(c1ccncc1)(c1ccc(F)cc1)c1ccc(F)cc1	27%	-19	-21%	-21%	-11%	?
Cc1ccc(OCC(=O)NCC2(N3CCOCC3)CCCCC2)cc1C	?	-60*	-21%	1%	-9%	1%[46.1 µM]
CCCSC(=S)c1c(C)[nH]n(-c2ccccc2)c1=O	?	-79*	4%	-16%	?	?
C=CCCC[C@@H]1OC(=O)CNC(=O)C([C@@H](C)CC)NC(=O)[C@@H]2CCCN2C(=O)C([C@@H](C)CC)OC(=O)[C@H](Cc2ccccc2)N(C)C(=O)[C@H](C(C)C)NC(=O)C1(C)C (stereo partly specified)	·	-73*	-19%	?	?	·
Cc1ccc2c(C)c(C(=O)N(Cc3ccc(N(C)C)cc3)Cc3ccco3)oc2c1C	-2%[46.1 µM]	-1	-24%	-17%	-8%	?
Cc1ccc(-c2nnc(-c3ccccc3)c(-c3ccccc3)n2)cc1	0%	?	-5%	i	-7%	-20%
Cc1ccccc1-n1c(C)nnc1SC(C)C(=O)NCc1ccco1 (stereo unspecified)	·	·	·	-26%	-16%	·
CCOc1ccc(NC(=O)CN2C(=O)C(C)SC(C)C2=O)cc1 (stereo unspecified)	1%[46.1 µM]	-65*	6%	0%	-8%	8%
CN1CC(=O)N/C1=N\C(=O)Nc1cccc(Cl)c1	·	15	·	·	·	·
CCCCc1ccc(C(=O)COC(=O)c2ccc3nc(C)c(C)nc3c2)cc1	·	·	·	21%	13%	·
O=C(OCn1ncc(Cl)c(Cl)c1=O)c1cccc(C(F)(F)F)c1	?	·	14µM*	·	·	?
NC(N)=Nc1ccc(/C=C2\C=Cc3ccccc32)cc1	·	·	·	-17%	?	·
COc1cccc(NC(=O)Cn2c(=O)n(-c3ccc(CC(=O)NCC4CCCO4)cc3)c(=O)c3ccccc32)c1 (stereo unspecified)	-2%[46.1 µM]	19	-16%	-3%	-3%	0%[46.1 µM]
Cc1cc(C)c2nc(N(CCCN(C)C)C(=O)c3ccc4c(c3)CCCC4)sc2c1	?	?	?	-10%	-19%	11µM*
COc1ccccc1-c1ccc2ncnc(N(C)C)c2c1	·	·	?	9%	0%	·
COc1ccc(CN2CCCC(C(=O)c3ccccc3SC)C2)cc1O (stereo unspecified)	·	-21	-2%	-14%	-8%	·
COc1ccc(-c2cn[nH]c2-c2ccc(OCc3ccccc3F)cc2O)cc1OC	·	-61*	?	?	?	·
